Assay results as given in PubChem BioAssay.
Values joined by “and” are separate entries in the source; they are usually repeats but may differ in a detail not shown here. Equal entries are not always repeated. Records with an inconclusive call do not appear. Active and inactive are the calls of the source.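 The calls were made as follows, unless noted: active = normalized viability below 100% at a tested concentration; inactive = the rest.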

What was measured:
[1] = growth inhibition of DIPG glioma cells, dose response, cell-based, SU-DIPG-XVII, MIPE5.0, CellTiter-Glo, qHTS (AID 1347060; cut-off not given, nearly all actives have AC50 up to about 26 µM;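 as to AC50: cells exposed to compound for 48 hours before viability readout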); conditions: SU-DIPG-XVII viability, CellTiter-Glo ATP luminescence
[2] = growth inhibition of DIPG glioma cells, dose response, cell-based, JHH-DIPG-1, MIPE4.0, CellTiter-Glo, qHTS (AID 1347062; cut-off not given, nearly all actives have AC50 up to about 27 µM;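 as to AC50: cells exposed to compound for two days before readout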); conditions: JHH-DIPG-1 viability, CellTiter-Glo ATP luminescence
[3] = growth inhibition of DIPG glioma cells, dose response, cell-based, SU-DIPG-IV, MIPE4.0, CellTiter-Glo, qHTS (AID 1347063; cut-off not given, nearly all actives have AC50 up to about 30 µM;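 also: compound exposure lasted 48 hours before the viability readout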); conditions: SU-DIPG-IV viability, CellTiter-Glo ATP luminescence
[4] = growth inhibition of DIPG glioma cells, dose response, cell-based, SU-DIPG-XIII, MIPE5.0, CellTiter-Glo, qHTS (AID 1347064; cut-off not given, nearly all actives have AC50 up to about 23 µM;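 as to AC50: cells exposed to compound for 48 hours before the viability read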); conditions: SU-DIPG-XIII viability, CellTiter-Glo ATP luminescence
[5] = viability loss in pontine glioma line – cell-based, SU-DIPG-XXV, MIPE5.0, CellTiter-Glo, qHTS, dose response (AID 1347065; cut-off not given, nearly all actives have AC50 up to about 26 µM;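 also: cells exposed to compound for 48 hours before ATP readout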); conditions: CellTiter-Glo ATP luminescence
[6] = SU-DIPG-VI glioma cell viability, MIPE4.0 library, CellTiter-Glo luminescence, qHTS (AID 1347066; cut-off not given, nearly all actives have AC50 up to about 30 µM;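 also: cells exposed to compound for 48 hours before readout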); conditions: CellTiter-Glo ATP luminescence
[7] = JHH-DIPG-1 glioma cell viability, MIPE5.0 library, CellTiter-Glo luminescence, qHTS (AID 1347067; cut-off not given, nearly all actives have AC50 up to about 26 µM;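 also: cells exposed to compound for 48 hours before readout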); conditions: JHH-DIPG-1 glioma viability, CellTiter-Glo ATP luminescence
[8] = SU-DIPG-XXV glioma cell viability, MIPE5.0 library, qHTS (AID 1347068; cut-off not given, nearly all actives have IC50 up to about 30 µM;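 as to IC50: cells exposed to compound for 48 hours before viability readout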)
[9] = sensitizers of A549 cells to miR-34 induction, primary screen, imaging, A549 dox-inducible miR-34, nuclei and caspase counts (AID 1347080;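 active = compounds whose cell count with miR-34 switched on is under 0.7 times the count with it off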); conditions: A549 miR-34 inducible, Hoechst nuclei count, 48 h
[10] = modifiers of HSF1 nuclear foci, imaging, Selleck Cancer Library (AID 1347162; in the data active = plate-normalised HSF1 focus index below about 0.46); conditions: human cells, at 10 µM; SSMD: measured here: HSF1 foci SSMD mean; cell count: measured here: cell number; plate-normalised HSF1 focus index: stronger effect = lower value
[11] = survival rescue of mitochondrial mutant cells in low glucose, primary screen, MELAS cybrids, Rieske KO mouse fibroblasts, CellTiter-Glo (AID 1508586;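 active = mean z-score across replicates of 1.96 or higher in either the MELAS or the Rieske mutant cell line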;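 also: z relative to plate mean and SD of compound and empty wells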)
[12] = ovarian cancer cell viability with rucaparib, profiling panel, oncology-focused library, rucaparib conditional (AID 1508598); conditions: patient-derived ovarian cancer cells, CellTiter-Glo viability, 144 h, stronger effect = lower value
[13] = growth inhibition of DIPG glioma cells, dose response, cell-based, SU-DIPG-XIII, MIPE4.0, CellTiter-Glo, qHTS (AID 1347061; cut-off not given, nearly all actives have AC50 up to about 37 µM;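 also: cells exposed to compound for 48 hours before readout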); conditions: SU-DIPG-XIII viability, CellTiter-Glo ATP luminescence
[14] = stronger effect = lower value, cell number ratio, induced over uninduced
[15] = measured here: relative caspase fold change +Dox/-Dox
[16] = measured here: total cells with miR-34 induction, stronger effect = lower value
[17] = measured here: total cells without miR-34 induction
[18] = MELAS cybrid survival, CellTiter-Glo 48 h, stronger effect = higher value
[19] = Rieske KO mouse fibroblast survival, CellTiter-Glo 72 h
[20] = at 0.000305 µM, OCI-C5x cells, with rucaparib 10 µM, 100% = cells with rucaparib alone
[21] = at 0.000305 µM, OCI-C5x cells, without rucaparib
[22] = at 0.000305 µM, OCI-P5x cells, with rucaparib 20 µM, 100% = cells with rucaparib alone
[23] = at 0.000305 µM, OCI-P5x cells, without rucaparib
[24] = at 0.00122 µM, OCI-C5x cells, with rucaparib 10 µM, 100% = cells with rucaparib alone
[25] = at 0.00122 µM, OCI-C5x cells, without rucaparib
[26] = at 0.00122 µM, OCI-P5x cells, with rucaparib 20 µM, 100% = cells with rucaparib alone
[27] = at 0.00122 µM, OCI-P5x cells, without rucaparib
[28] = at 0.00488 µM, OCI-C5x cells, with rucaparib 10 µM, 100% = cells with rucaparib alone
[29] = at 0.00488 µM, OCI-C5x cells, without rucaparib
[30] = at 0.00488 µM, OCI-P5x cells, with rucaparib 20 µM, 100% = cells with rucaparib alone
[31] = at 0.00488 µM, OCI-P5x cells, without rucaparib
[32] = at 0.0195 µM, OCI-C5x cells, with rucaparib 10 µM, 100% = cells with rucaparib alone
[33] = at 0.0195 µM, OCI-C5x cells, without rucaparib
[34] = at 0.0195 µM, OCI-P5x cells, with rucaparib 20 µM, 100% = cells with rucaparib alone
[35] = at 0.0195 µM, OCI-P5x cells, without rucaparib
[36] = at 0.0781 µM, OCI-C5x cells, with rucaparib 10 µM, 100% = cells with rucaparib alone
[37] = at 0.0781 µM, OCI-C5x cells, without rucaparib
[38] = at 0.0781 µM, OCI-P5x cells, with rucaparib 20 µM, 100% = cells with rucaparib alone
[39] = at 0.0781 µM, OCI-P5x cells, without rucaparib
[40] = at 0.313 µM, OCI-C5x cells, with rucaparib 10 µM, 100% = cells with rucaparib alone
[41] = at 0.313 µM, OCI-C5x cells, without rucaparib
[42] = at 0.313 µM, OCI-P5x cells, with rucaparib 20 µM, 100% = cells with rucaparib alone
[43] = at 0.313 µM, OCI-P5x cells, without rucaparib
[44] = at 1.25 µM, OCI-C5x cells, with rucaparib 10 µM, 100% = cells with rucaparib alone
[45] = at 1.25 µM, OCI-C5x cells, without rucaparib
[46] = at 1.25 µM, OCI-P5x cells, with rucaparib 20 µM, 100% = cells with rucaparib alone
[47] = at 1.25 µM, OCI-P5x cells, without rucaparib
[48] = at 5 µM, OCI-C5x cells, with rucaparib 10 µM, 100% = cells with rucaparib alone
[49] = at 5 µM, OCI-C5x cells, without rucaparib
[50] = at 5 µM, OCI-P5x cells, with rucaparib 20 µM, 100% = cells with rucaparib alone
[51] = at 5 µM, OCI-P5x cells, without rucaparib

CNC(=O)c1cc(Oc2ccc(NC(=O)Nc3cc(C(C)(C)C)nn3-c3ccc4ncccc4c3)c(F)c2)ccn1
0.93: z-score [11, 19]
0.469: fold change [9, 15]
632: cell count [9, 17]
6970: cell count [10]
0.0864: SSMD [10]
608: cell count [9, 16]
active: AC50 [1] 5.9 µM | AC50 [2] 7.43 µM | AC50 [3] 8.33 µM | AC50 [4] 0.0661 µM | AC50 [5] 9.34 µM | AC50 [7] 5.9 µM | IC50 [8] 20.9 µM | z-score [11, 18] 3.18 | viability [12, 35] 97.7% | viability [12, 39] 97.7% | viability [12, 40] 96.9% | viability [12, 43] 96.4% | viability [12, 44] 77.5% | viability [12, 45] 96.1% | viability [12, 46] 29.9% | viability [12, 47] 97.7% | viability [12, 48] 9.96% | viability [12, 49] 8.93% | viability [12, 50] 17.1% | viability [12, 51] 4.51%
inactive: outcome [6] | fold change [9, 14] 0.963 | plate-normalised HSF1 focus index [10] 1.01 | viability [12, 20] 112% | viability [12, 21] 112% | viability [12, 22] 103% | viability [12, 23] 108% | viability [12, 24] 102% | viability [12, 25] 117% | viability [12, 26] 110% | viability [12, 27] 103% | viability [12, 28] 108% | viability [12, 29] 116% | viability [12, 30] 116% | viability [12, 31] 102% | viability [12, 32] 107% | viability [12, 33] 118% | viability [12, 34] 110% | viability [12, 36] 115% | viability [12, 37] 113% | viability [12, 38] 114% | viability [12, 41] 105% | viability [12, 42] 120%

CC1=C(C(=O)Nc2cc3cn[nH]c3cc2F)C(c2ccc(Cl)cc2F)N=C(c2ccnc(Cl)c2)N1 (configuration not stated)
active: AC50 [1] 13.2 µM | AC50 [5] 5.9 µM | AC50 [7] 16.6 µM
inactive: outcome [13]

CCn1nnc2c(N3CCOCC3)nc(-c3ccc(NC(=O)Nc4ccc(C(=O)N5CCN(C)CC5)cc4)cc3)nc21
active: AC50 [1] 0.372 µM | AC50 [2] 0.469 µM | AC50 [3] 0.0148 µM | AC50 [4] 0.742 µM | AC50 [5] 0.372 µM | AC50 [6] 0.166 µM | AC50 [7] 0.934 µM | IC50 [8] 0.742 µM

O=C(O)CCCCCC(=O)NN=C1CCCC1
inactive: outcome [1] | outcome [2] | outcome [3] | outcome [4] | outcome [5] | outcome [6] | outcome [7] | outcome [8]

C=C[C@H]1CN2CCC1C[C@@H]2C(O)c1ccnc2ccc(OC)cc12 (some centres not stated)
0.977: fold change [9, 15]
5880: cell count [9, 17]
inactive: outcome [1] | outcome [2] | outcome [3] | outcome [4] | outcome [5] | outcome [6] | outcome [7] | outcome [8] | fold change [9, 14] 0.966
5680: cell count [9, 16]

CC(C)(C)c1nc2c3cc[nH]c(=O)c3c3cc(F)ccc3c2[nH]1
active: AC50 [1] 16.6 µM | AC50 [5] 1.48 µM
inactive: outcome [13]

Clc1ccc(COC(Cn2ccnc2)c2ccc(Cl)cc2Cl)cc1 (configuration not stated)
active: AC50 [1] 18.6 µM | AC50 [5] 16.6 µM | AC50 [7] 13.2 µM
inactive: outcome [13]

COc1cc(NC(=O)c2ccc(-c3ccc(Cl)cc3)o2)cc(OC)c1
inactive: outcome [1] | outcome [4] | outcome [5] | outcome [6] | outcome [7] | outcome [8] | fold change [9, 14] 0.861 | z-score [11, 18] -0.392
9550: cell count [9, 16]
0.568: z-score [11, 19]
11100: cell count [9, 17]
0.756: fold change [9, 15]
active: AC50 [2] 0.935 µM | AC50 [3] 6.62 µM

CCN(CC)CCCCNc1ncc2cc(-c3cc(OC)cc(OC)c3)c(NC(=O)NC(C)(C)C)nc2n1
active: AC50 [1] 0.468 µM | AC50 [2] 26.4 µM | AC50 [3] 16.6 µM | AC50 [4] 0.372 µM | AC50 [5] 0.372 µM | AC50 [7] 16.6 µM | IC50 [8] 3.32 µM | viability [12, 22] 96.8% | viability [12, 23] 89.9% | viability [12, 27] 98.6% | viability [12, 49] 85.3% | viability [12, 50] 74.6% | viability [12, 51] 68.4%
0.5: z-score [11, 19]
4880 and 4370: cell count [9, 16]
5500 and 5930: cell count [9, 17]
-4.74: SSMD [10]
1.64 and 1.42: fold change [9, 15]
inactive: fold change [9, 14] 0.886 and 0.737 | plate-normalised HSF1 focus index [10] 0.703 | z-score [11, 18] -0.712 | viability [12, 20] 117% | viability [12, 21] 103% | viability [12, 24] 105% | viability [12, 25] 104% | viability [12, 26] 105% | viability [12, 28] 118% | viability [12, 29] 110% | viability [12, 30] 104% | viability [12, 31] 101% | viability [12, 32] 118% | viability [12, 33] 108% | viability [12, 34] 109% | viability [12, 35] 108% | viability [12, 36] 120% | viability [12, 37] 113% | viability [12, 38] 113% | viability [12, 39] 104% | viability [12, 40] 120% | viability [12, 41] 115% | viability [12, 42] 105% | viability [12, 43] 101% | viability [12, 44] 140% | viability [12, 45] 126% | viability [12, 46] 100% | viability [12, 47] 105% | viability [12, 48] 140%
7260: cell count [10]

O=C(O)c1ccccc1C(=O)Nc1ccc(-c2ccccc2)cc1
inactive: outcome [1] | outcome [2] | outcome [3] | outcome [4] | outcome [5] | outcome [7] | outcome [8]
